Drawing on ChEMBL document CHEMBL1157539, “Thousands of chemical starting points for antimalarial lead identification” (Nature, 2010), this text covers Inhibition for 13 compounds.

This assay deals with Plasmodium falciparum. The assay is described as follows: GSK_TCMDC: Inhibition of Plasmodium falciparum Dd2 in whole red blood cells, using parasite LDH activity as an index of growth. Test compounds present at 2uM. The assay is classed as functional.
`COc1ccc(-c2nc3c(N)nc(N)nc3nc2-c2ccccc2Cl)cc1.COc1ccc(-c2nc3nc(N)nc(N)c3nc2-c2ccccc2Cl)cc1.Cl`: the Inhibition (commonly the percentage by which the read-out fell short of the control) amounted to 0%.

In turn, `Cl.c1cc(COc2ccc(C3=NCCN3)cc2)nc(COc2ccc(C3=NCCN3)cc2)c1` had an Inhibition of 98%.

Compound `CC(=O)c1ccc(-c2ccc(C(=O)NCCCCN3CCC(c4ccc5c(c4OCC(N)=O)CCCC5)CC3)cc2)s1` registered an Inhibition of 4%.

`CC(C)(C)OC(=O)NCc1ccc(Nc2nnc(-c3ccc(OCC(=O)NC[C@@H]4CC[C@H]5C[C@@H]4C5(C)C)c([N+](=O)[O-])c3)o2)cc1` displayed an Inhibition of 52%.

`CCOc1c(Br)cc(Cl)cc1CNCCCNc1nc2ccccc2[nH]1.Cl` yielded an Inhibition of 3%.

Compound `CN1C(=CC(=O)NC(=O)c2ccccc2)C(C)(C)c2ccccc21` showed an Inhibition of 89%.

Compound `O=C(NCCCCN1CCC(c2ccc3c(c2OCCCO)CCCC3)CC1)c1ccc(-c2ccc(C(F)(F)F)cc2)cc1` displayed an Inhibition of 53%.

In turn, `CCCCCCN1CCC(NCc2ccc(OCCN3CCCC3)cc2)CC1.O=C(O)C(F)(F)F` came in with an Inhibition of 93%.

Compound `CCCCCOc1ccc(N2C(N)=NC(N)=NC2(C)C)cc1.Cl` had an Inhibition of 0%.

Consider `COc1ccc2nccc([C@@H](O)CN3CCC(NCCOc4cccc(F)c4F)CC3)c2c1.O=C(O)C(=O)O`, for which the Inhibition came to 85%.

On to `Cc1cc(C(=O)NC2CCN(CC3(c4ccccc4)CCCCC3)CC2)on1`, for which the Inhibition was 95%.

As for `CCOC(=O)c1cc(C(=O)NCCCCN2CCC(c3ccc4c(c3OC)CCCC4)CC2)ccc1-c1ccc(C(F)(F)F)cc1`, the Inhibition is 60%.

`CCOc1ccc(C2CCN(CCN3CCC(NC(=O)c4ccc(-c5ccc(C(F)(F)F)cc5)cc4)CC3)CC2)c(OCC2CC2)c1` displayed an Inhibition of 65%.
